Experimental findings from PubChem BioAssay (NCATS) are described below.

Each structure is given as a SMILES string. Results filed as inconclusive are left out. The source made the active and inactive calls. Calls follow the shape of the dose curve; as a rule, active = well fitted inhibition curve with a large enough effect; inconclusive = small, poorly fitted or top-dose-only effect; inactive = no such curve, though single readings can be large or run the other way.
Potency is read from the fitted curve at half-maximal effect.

This experiment can be described thus: qHTS to identify inhibitors of the type 1 interferon - major histocompatibility complex class I in skeletal muscle: primary screen against the NCATS Mechanism Interrogation Plate v5.0 (MIPE) Libary (AID 1347411). Also: nearly all actives have a fitted effect of over 65% in size.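 As to activity change, negative = inhibition: plate controls were vehicle for no effect and reference inhibitor for full effect.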 The note with it: iHSKM cells + IFN-b, HiBiT-tagged MHC-I luminescence, 24 h; series mostly up to 45.8 µM. The text has this: Assay Submitter (PI): Travis B. Kinder Ph.D. & James Inglese Ph.D.
Assay Development and Screening Technology Laboratory (ADST)
National Center for Advancing Translational Sciences (NCATS), Rockville, MD
National Institute of Health (NIH), Bethesda, Maryland
Idiopathic inflammatory myopathies, collectively referred to as myositis, are a group of rare autoimmune diseases characterized by skeletal muscle inflammation, weakness, and usually accompanied by systemic pathologies of the skin, lungs, or vasculature. Current immunosuppressive therapies and glucocorticoids are often not curative and are accompanied by harsh side effects, especially in children with juvenile myositis. We initiated a drug repurposing and development program to identify more targeted, less toxic therapeutics to treat myositis. Although its cause is not known, muscle from a subset of patients have an abundance of the inflammatory type 1 interferon (IFN) and a down-stream product major histocompatibility complex class I (MHC class I), which are both thought to contribute to damage and weakness. We conducted quantitative high throughput screening on 6,576 compounds (4,679 unique) through a series of cell-based assays to identify those that inhibit the IFN-stimulated expression of MHC class I in muscle precursor cells (myoblasts). The compound identification and evaluation strategy utilized a primary screen with reporter-tagged MHC class I in genome-engineered myoblasts, ATP content counter screen for viability, HLA-ABC immunofluorescence secondary screen, and HLA-B RT-qPCR tertiary screen.
The primary screen utilized CRISPR/Cas9 genome-engineering of immortalized human myoblasts, C25cl48, where a pro-luminescent reporter HiBit was fused to the C-terminus of endogenous MHC class I allele HLA-B*08:01 (HLA-B HiBit myoblasts). HiBit is an 11 amino acid fragment of NanoLuc luminescent reporter (Promega Corporation), and when complexed to the larger LgBit fragment, the reconstituted enzyme produces light in the presence of furimazine substrate (Schwinn et al., 2018). Briefly, HLA-B HiBit myoblasts were plated into 1536-well plates, treated with 4.0 ng/ml human IFN-beta and 2,480 compounds from the NCATS Mechanism Interrogation Plate v5.0 (MIPE5.0) in an 11-point, 1:3 titration with a high final concentration of 46 uM. After 24 hrs of treatment, cells were assayed by Nano-Glo HiBiT Lytic Detection System (Promega) and luminescence measured by a ViewLux 1430 Ultra HTS (Perkin Elmer).
Schwinn MK, Machleidt T, Zimmerman K, Eggers CT, Dixon AS, Hurst R, Hall MP, Encell LP, Binkowski BF, Wood K V. 2018. CRISPR-Mediated Tagging of Endogenous Proteins with a Luminescent Peptide. ACS Chem Biol 13:467-474. doi:10.1021/acschembio.7b00549
PROTOCOL TABLE (as described by Inglese et al., 2007)
SEQUENCE No. (e.g., 1, 2, 3, etc.); […] (e.g., Cells, Incubation, Reagent, etc.); VALUE; DESCRIPTION
1a; Cells; 5 uL; Use a Multidrop Combi (Thermo Scientific) to seed 300 cells/well into 24 Greiner 1536 well white/solid bottom, high base, TC plates in 5 ul/well of iHSKM growth medium (GM) without dexamethasone into columns 1+2. Add metal lids with gas-exchange holes
1b; Cells; 5 uL; Use a Multidrop Combi (Thermo Scientific) to seed 300 cells/well into 24 Greiner 1536 well white/solid bottom, high base, TC plates in 5 ul/well of iHSKM GM without dexamethasone + 4 ng/ml IFN-b into columns 3 - 48. Add metal lids with gas-exchange holes
2; Incubate; 1 hr; Incubate at 37 C, 5% CO2, 95% RH
3; Compounds; 23 nl; Use Pin Tool (Wako) to transfer DMSO control, ruxolitinib IFN-b inhibitor control [High Concentration = 80 uM final, 16-pt, 1:2 in duplicate], and library compounds in DMSO
4; Incubate; 24 hrs; Incubate at 37 C, 5% CO2, 95% RH
5; Dispense; 2.5 ul; Use BioRAPTR FRD (Beckman Coulter) to add HiBit lytic reagent
6; Incubate; 10 min; Incubate in the dark at ambient temperature for lysis
7; Detector; 5 sec; Measure luminescence with ViewLux 1430 Ultra HTS (Perkin Elmer). […]
Turning to `CN1c2cc(O)c(N=NC(N)=O)cc2CC1S(=O)(=O)O` (stereo not given), the Potency entry was “inactive”.
The same measure, in the same setting: the entry for `CC1COC2(CCN(c3nc(=O)c4cc(C(F)(F)F)cc([N+](=O)[O-])c4s3)CC2)O1` (stereo not given) is “inactive”; for `Cc1cc(Nc2cc(CN3CCOCC3)c3nc(C)c(Cc4ccc(Cl)cc4F)n3n2)n[nH]1` it is 5.23 µM (active); for `OCCCNc1cc(-c2ccnc(Nc3cccc(Cl)c3)n2)ccn1` it is 0.0415 µM (active).
On the same count and under the same terms, for `C=CC(=O)Nc1cc2c(Nc3ccc(F)c(Cl)c3)ncnc2cc1C#CC(C)(C)N1CCN(C)CC1` the value was 8.29 µM (active); for `CCN(CC)CCNC(=O)c1ccc2nc(-c3ccccc3)c(-c3ccc(CN4CCC(n5c(=O)[nH]c6ccccc65)CC4)cc3)nc2c1`, 6.58 µM (active).
Same read-out and setting: the figure for `CNC(=O)c1nn(C)c2c1C(C)(C)Cc1cnc(Nc3ccc(N4CCN(C)CC4)cc3)nc1-2` is 5.23 µM (active); for `COc1cccc2nc(-c3cccs3)nc(NN3C(=O)C=C(C)C3=O)c12` it is 2.94 µM (active); for `CNC(=O)c1cc(Oc2ccc(NC(=O)Nc3cc(C(C)(C)C)nn3-c3ccc4ncccc4c3)c(F)c2)ccn1` it is 8.29 µM (active).
As to `CC(C)c1noc(N2CCC(COc3ccc(-c4ccc(S(C)(=O)=O)cc4)nc3)CC2)n1`, the Potency entry is “inactive”.
Same read-out and setting: for `CNC(=O)c1c(F)cccc1Nc1nc(Nc2cc3c(cc2OC)CCN3C(=O)CN(C)C)nc2[nH]ccc12` the value was 7.39 µM (active); for `Cc1cc(Nc2nc(N[C@@H](C)c3ccc(F)cc3)c(C#N)cc2F)n[nH]1`, 2.08 µM (active).
Same read-out and setting: the entry for `CC(=O)OCCN1C(=O)c2c(C)nc3ccc(S(=O)(=O)N4CCOCC4)cc3c2C1=O` is “inactive”; for `C[C@@H]1CN(CC(=O)Nc2ccc3c(c2)Cc2cccc(-c4cc(=O)cc(N5CCOCC5)o4)c2S3)C[C@H](C)O1` it is “inactive”.
Turning to `Cc1cc(Nc2cc(NC(=O)c3c(Cl)cccc3Cl)ccn2)nc(N)n1`, the Potency is 4.66 µM (active).
For the compound `CC(C)c1cc(-c2n[nH]c(=O)n2-c2ccc3c(ccn3C)c2)c(O)cc1O`, the Potency is 0.0262 µM (active).
On the same count and under the same terms, the figure for `Cc1[nH]nc2ccc(-c3cncc(OC[C@@H](N)Cc4ccccc4)c3)cc12` is 1.86 µM (active); for `CC(C)c1cnn2c(NCc3ccccc3)cc(N[C@@H](CO)[C@H](O)CO)nc12` it is 0.186 µM (active); for `Cc1c(NC(=O)OC[C@@H]2COCCN2)cn2ncnc(Nc3ccc4c(cnn4Cc4cccc(F)c4)c3)c12` it is “inactive”.
As to `O=C(CCCCCCC(=O)Nc1ccc([C@H]2O[C@@H](CSc3nc(-c4ccccc4)c(-c4ccccc4)o3)C[C@@H](c3ccc(CO)cc3)O2)cc1)NO`, the activity change, negative = inhibition is 14.6% [at 8.44 µM] (inactive).
For `Cc1ccc(-c2ncn(-c3ccc(Nc4nccc(-c5cccc(N6CCOCC6)c5)n4)cc3)n2)cn1`, the Potency was 0.829 µM (active).
The same measure, in the same setting: the entry for `COc1ccc2c(c1)CC[C@@H](CN(C)CC(=O)O)[C@H]2c1ccccc1` is “inactive”; for `CN(C)CCCN=c1c2ccccc2n(C)c2[nH]c(=O)n(C)c(=O)c12` it is 16.5 µM (active); for `Nc1nc(-c2nn(Cc3ccccc3F)c3ncccc23)nc(N)c1N1CCOCC1` it is “inactive”.
The same measure, in the same setting: for `CCCn1c(=O)c2[nH]c(-c3cnn(Cc4cccc(C(F)(F)F)c4)c3)nc2n(CC)c1=O` the value was “inactive”.
Same read-out and setting: the figure for `C[C@@]12O[C@@H](C[C@]1(O)CO)n1c3ccccc3c3c4c(c5c6ccccc6n2c5c31)CNC4=O` is 0.739 µM (active).
For `CCCCCCCCCC(=O)N[C@@H](Cc1c[nH]c2ccccc12)C(=O)N[C@H](CC(N)=O)C(=O)N[C@@H](CC(=O)O)C(=O)N[C@@H]1C(=O)NCC(=O)N[C@@H](CCCN)C(=O)N[C@@H](CC(=O)O)C(=O)N[C@H](C)C(=O)N[C@@H](CC(=O)O)C(=O)NCC(=O)N[C@H](CO)C(=O)N[C@@H]([C@@H](C)CC(=O)O)C(=O)N[C@@H](CC(=O)c2ccccc2N)C(=O)O[C@@H]1C`, the Potency result is “inactive”.
On the same count and under the same terms, for `C#Cc1cccc(Nc2ncnc3cc(OC)c(OCCCCCCC(=O)NO)cc23)c1` the value was 1.65 µM (active).
Still for that read-out and setting: for `COc1ccc(C(=O)CC2(O)C(=O)Nc3c(Cl)ccc(Cl)c32)cc1` (stereo not given) the value was “inactive”; for `Cc1ccc2nc(NC(=O)CSc3nc4c(c(=O)n3-c3ccccc3)SCC4)sc2c1`, “inactive”; for `O=C(O)[C@H](Cc1c[nH]c2ccccc12)N1C(=O)c2ccccc2C1=O`, “inactive”.
Same read-out and setting: for `Nc1ccccc1NC(=O)c1ccc(CNc2nccc(-c3cccnc3)n2)cc1` the value was 7.39 µM (active).
With `O=C(O)c1ccc2c(c1)nc(Nc1cccc(Cl)c1)c1ccncc12`, the Potency is 16.5 µM (active).
On the same count and under the same terms, for `Cc1nc(Nc2n[nH]c3c2CN(C(=O)N[C@H](CN(C)C)c2ccccc2)C3(C)C)c2sccc2n1` the value was 0.0523 µM (active); for `CC(C)Nc1cc(C(F)(F)F)cc2nc(NC(=O)c3cccnc3)nn12`, “inactive”.
The same measure, in the same setting: for `COc1ccc(-n2nc(C(N)=O)c3c2C(=O)N(c2ccc(N4CCCCC4=O)cc2)CC3)cc1` the value was “inactive”.
For `COc1ccc(OC)c(-c2nnc3ccc(-c4ccc(OC)c(O[C@@H]5CCOC5)c4)nn23)c1`, the Potency result was “inactive”.
As for `COCCn1c2c([n+](Cc3cnccn3)c1C)C(=O)c1ccccc1C2=O`, the Potency was 2.34 µM (active).
For the compound `CCN1CCN(Cc2ccc(-c3cc4c(N[C@H](C)c5ccccc5)ncnc4[nH]3)cc2)CC1`, the Potency is 18.6 µM (active).
For `COc1ccc(CC2c3cc(OC)c(OC)cc3CC[N+]2(C)CCC(=O)OCCCCCOC(=O)CC[N+]2(C)CCc3cc(OC)c(OC)cc3C2Cc2ccc(OC)c(OC)c2)cc1OC` (stereo not given), the Potency result is “inactive”.
